Activity calls are given as the source filed them.
Legend:
[1] = optical density shifts of acrAB sulA E. coli – strain DRC41, OD650, 48 h, E. coli filamentation inducer project, primary screen (AID 1152); conditions: higher = more signal, called active from +8 up or from −8 down;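 note: E. coli MC1000 strain DRC41 lacking acrAB efflux pump and sulA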
[2] = probe aLefty1 binding on compound microarray – biochemical, small-molecule microarray, 635/667 nm fluorescence, primary screen (AID 1153); conditions: higher = more signal;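 note: score merges spot fluorescence with signal-to-noise ratio from the scanned slide images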
[3] = plasmodial surface anion channel blockers, osmotic lysis – cell-based, P. falciparum Indochina, OD700, 1 h, primary screen (AID 1154); conditions: P. falciparum Indochina infected RBC osmotic lysis, higher = more signal, called active from +8 up or from −8 down
[4] = plasmodial surface anion channel blockers, osmotic lysis – cell-based, P. falciparum Indochina, OD700, 2 h, primary screen (AID 1155);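 note: lysis reports solute entry through the parasite surface anion channel PSAC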; conditions: P. falciparum Indochina infected erythrocytes, higher = more signal, called active from +8 up or from −8 down
[5] = changes in parasitized red cell lysis, either direction – P. falciparum Indochina, OD700, 3 h, PSAC antagonist project, primary screen (AID 1156); conditions: P. falciparum-infected erythrocytes, osmotic lysis, higher = more signal, called active from +8 up or from −8 down
[6] = plasmodial surface anion channel blockers, osmotic lysis – cell-based, P. falciparum Indochina, OD700, 18 h, primary screen (AID 1157); conditions: P. falciparum Indochina infected erythrocytes, osmotic lysis OD700, 18 h; higher = more signal, called active from +8 up or from −8 down
[7] = S6 kinase pathway phospho-S6 level changes – cell-based, A549, cytoblot, luminescence, serum-stimulated, primary screen (AID 1158); conditions: 5 h, higher = more signal;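 note: serum-stimulated A549 lung adenocarcinoma cells; signal is phosphorylated S6 detected by cytoblot immunostaining with HRP secondary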
[8] = molecular target: NADPH oxidase 2 (Homo sapiens) (UniProt P04839); assay: compounds shifting NOX2 Amplex Red fluorescence – cell-based, HEK293-NOX2, PMA-stimulated, NOX inhibitor project, primary screen (AID 1159); conditions: 45 min, higher = more signal, called active from +8 up or from −8 down; note: test concentration not given here
Sequence of NADPH oxidase 2 (Homo sapiens) (P04839 whole entry, looked up): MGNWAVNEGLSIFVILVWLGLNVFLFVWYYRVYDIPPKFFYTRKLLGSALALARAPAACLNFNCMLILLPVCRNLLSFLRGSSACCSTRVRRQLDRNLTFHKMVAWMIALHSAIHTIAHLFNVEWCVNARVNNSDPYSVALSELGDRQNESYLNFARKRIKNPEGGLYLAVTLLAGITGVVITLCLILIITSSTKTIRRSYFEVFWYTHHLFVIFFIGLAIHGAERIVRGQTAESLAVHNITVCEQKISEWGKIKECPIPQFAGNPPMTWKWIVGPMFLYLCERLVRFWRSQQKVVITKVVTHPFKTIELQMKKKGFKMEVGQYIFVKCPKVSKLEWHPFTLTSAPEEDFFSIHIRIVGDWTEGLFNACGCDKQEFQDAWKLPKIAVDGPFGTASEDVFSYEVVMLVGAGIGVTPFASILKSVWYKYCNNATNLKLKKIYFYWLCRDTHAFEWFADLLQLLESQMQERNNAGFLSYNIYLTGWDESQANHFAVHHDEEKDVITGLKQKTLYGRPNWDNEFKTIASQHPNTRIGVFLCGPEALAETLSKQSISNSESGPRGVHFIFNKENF

[9] = molecular target: NADPH oxidase 4 (Homo sapiens) (UniProt Q9NPH5); assay: compounds shifting NOX4 Amplex Red fluorescence – cell-based, HEK293-NOX4, tetracycline-induced, NOX inhibitor project, primary screen (AID 1160); conditions: HEK293-NOX4, Amplex Red H2O2 fluorescence, 45 min; higher = more signal, called active from +8 up or from −8 down
Sequence of NADPH oxidase 4 (Homo sapiens) (Q9NPH5 whole entry, looked up): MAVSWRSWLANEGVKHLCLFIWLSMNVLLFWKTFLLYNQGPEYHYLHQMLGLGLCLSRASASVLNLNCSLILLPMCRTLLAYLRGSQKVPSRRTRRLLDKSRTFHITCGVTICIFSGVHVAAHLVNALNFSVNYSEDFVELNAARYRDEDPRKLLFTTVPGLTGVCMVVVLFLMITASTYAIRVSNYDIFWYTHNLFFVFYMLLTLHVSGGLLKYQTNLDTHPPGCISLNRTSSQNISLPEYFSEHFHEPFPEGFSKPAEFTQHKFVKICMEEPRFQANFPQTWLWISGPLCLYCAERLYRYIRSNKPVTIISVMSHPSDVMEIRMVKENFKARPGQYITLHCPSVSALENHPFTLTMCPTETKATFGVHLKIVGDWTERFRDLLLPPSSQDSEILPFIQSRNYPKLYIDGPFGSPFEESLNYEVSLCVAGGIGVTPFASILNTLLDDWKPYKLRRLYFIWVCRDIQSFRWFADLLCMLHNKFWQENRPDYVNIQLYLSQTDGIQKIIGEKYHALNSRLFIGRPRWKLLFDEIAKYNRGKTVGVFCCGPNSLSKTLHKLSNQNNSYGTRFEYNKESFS

[10] = molecular target: NADPH oxidase 5 (Homo sapiens) (UniProt Q96PH1); assay: compounds shifting NOX5 Amplex Red fluorescence – cell-based, HEK293-NOX5, NOX inhibitor project, primary screen (AID 1161); conditions: HEK293-NOX5, ionomycin, 45 min, higher = more signal
Sequence of NADPH oxidase 5 (Homo sapiens) (Q96PH1 whole entry, looked up): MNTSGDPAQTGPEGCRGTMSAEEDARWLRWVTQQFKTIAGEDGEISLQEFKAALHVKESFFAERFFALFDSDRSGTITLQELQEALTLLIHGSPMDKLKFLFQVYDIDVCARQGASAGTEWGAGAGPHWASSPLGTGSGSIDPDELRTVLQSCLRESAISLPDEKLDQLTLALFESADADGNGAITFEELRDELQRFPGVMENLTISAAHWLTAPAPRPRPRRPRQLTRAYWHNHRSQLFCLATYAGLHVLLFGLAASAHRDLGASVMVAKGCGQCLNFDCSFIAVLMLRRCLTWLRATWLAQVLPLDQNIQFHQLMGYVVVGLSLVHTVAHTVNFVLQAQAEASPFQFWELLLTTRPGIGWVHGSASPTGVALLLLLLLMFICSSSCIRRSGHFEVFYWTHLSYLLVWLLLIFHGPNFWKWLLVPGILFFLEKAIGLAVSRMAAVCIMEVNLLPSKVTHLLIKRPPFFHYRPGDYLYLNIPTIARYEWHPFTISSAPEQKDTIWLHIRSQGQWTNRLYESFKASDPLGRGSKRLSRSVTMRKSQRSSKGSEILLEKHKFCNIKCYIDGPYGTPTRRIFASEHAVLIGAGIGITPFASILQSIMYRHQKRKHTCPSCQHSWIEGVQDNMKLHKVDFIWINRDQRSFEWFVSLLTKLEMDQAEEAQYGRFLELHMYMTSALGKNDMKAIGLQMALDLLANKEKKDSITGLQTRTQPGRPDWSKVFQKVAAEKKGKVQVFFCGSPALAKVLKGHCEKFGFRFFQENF

[11] = compound effects on lung adenocarcinoma cell viability – A549, calcein-AM fluorescence, 48 h, basal, profiling panel (AID 1162); conditions: higher = more signal; note: test concentration not given here
[12] = compound effects on differentiated 3T3-L1 adipocyte viability – cell-based, 3T3-L1 adipocytes, calcein-AM fluorescence, 48 h, basal, profiling panel (AID 1163); conditions: 3T3-L1 adipocytes viability, higher = more signal; note: test concentration not given here
[13] = compound effects on hepatocellular carcinoma cell viability – HepG2, calcein-AM fluorescence, 48 h, basal, profiling panel (AID 1164); conditions: higher = more signal; note: test concentration not given here
[14] = compound effects on multiple myeloma cell viability – MM1S, calcein-AM fluorescence, 48 h, basal, profiling panel (AID 1165); conditions: higher = more signal; note: test concentration not given here
[15] = calcein-AM signal in unstimulated myeloma cells – cell-based, calcein-AM fluorescence, 48 h, PK04 Diversity Set, profiling panel (AID 1166); conditions: RPMI8226 myeloma viability, higher = more signal;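 note: cells grown under basal conditions without added stimulus; test concentration not given here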
[16] = JC-1 mitochondrial signal, unstimulated HepG2 cells – cell-based, JC-1 fluorescence, 24 h, 100 nL compound, profiling panel (AID 1167); conditions: HepG2 mitochondrial potential, higher = more signal; note: test concentration not given here
[17] = JC-1 mitochondrial signal, unstimulated adipocytes – cell-based, JC-1 fluorescence, 3T3-L1 adipocytes, 24 h, 100 nL compound, profiling panel (AID 1168); conditions: JC-1 mitochondrial fluorescence, higher = more signal, called active from +8 up or from −8 down; note: test concentration not given here
[18] = JC-1 mitochondrial signal, unstimulated myeloma cells – cell-based, JC-1 fluorescence, RPMI8226, 24 h, 100 nL compound, profiling panel (AID 1169); conditions: JC-1 mitochondrial potential fluorescence, higher = more signal; note: test concentration not given here
[19] = JC-1 mitochondrial signal, unstimulated MM1S myeloma – cell-based, JC-1 fluorescence, 24 h, 100 nL compound, profiling panel (AID 1170); conditions: MM1S mitochondrial potential, higher = more signal; note: test concentration not given here
[20] = resazurin metabolic signal in A549 cells – cell-based, resazurin fluorescence, 24 h, PK04 Diversity Set, profiling panel (AID 1171); conditions: A549 viability, higher = more signal, called active from +8 up or from −8 down; note: test concentration not given here

SMILES	z-score [1]	composite z-score [2]	z-score [3]	z-score [4]	z-score [5]	z-score [6]	z-score [7]	z-score [8]	z-score [9]	z-score [10]	z-score [11]	z-score [12]	z-score [13]	z-score [14]	z-score [15]	z-score [16]	z-score [17]	z-score [18]	z-score [19]	z-score [20]
CCC[C@@H]1C[C@@]1(CCC)[C@@H](NC(=O)c1ccccc1)c1cccc(Cl)c1	-1 (inactive)	2.15	0.534 (inactive)	0.364 (inactive)	0.277 (inactive)	0.839 (inactive)	-0.841	0.46 (inactive)	-0.107 (inactive)	0.328	-0.927	-0.546	-0.0147	-1.78	-0.385	0.909	0.349 (inactive)	0.466	-0.0307	0.908 (inactive)
O=C1N[C@@H](Cc2ccccc2)C(=O)N2[C@@H]1C[C@@H](C(=O)O)[C@H]2c1cccc(OCCO)c1	0.931 (inactive)	0.0903	6.39 (inactive)	1.12 (inactive)	-2.03 (inactive)	0.375 (inactive)	1.17	-2.21 (inactive)	-2.89 (inactive)	-0.102	0.432	-0.732	-0.0202	-2.61	0.358	1.3	-1.49 (inactive)	0.448	-1.19	2.99 (inactive)
O=C1c2ccccc2[C@](Cc2ccccc2I)(C(=O)NCC(F)(F)F)[C@H](c2ccc(CO)cc2)N1Cc1ccccc1Cl	0.193 (inactive)	-0.105	4.4 (inactive)	0.208 (inactive)	1.84 (inactive)	0.499 (inactive)	0.312	2.69 (inactive)	0.566 (inactive)	1.05	0.0986	0.46	0.0068	-1.06	-1.55	0.798	0.149 (inactive)	-0.68	-1.34	1.57 (inactive)
CN(C)CCCCCCNC(=O)[C@H]1C[C@H]2C(=O)N[C@@H](CCCCN)C(=O)N2[C@H]1c1cccc(OCCO)c1	-0.497 (inactive)	2.71	2.2 (inactive)	0.192 (inactive)	0.32 (inactive)	0.229 (inactive)	-0.268	1.65 (inactive)	1.03 (inactive)	1.24	-0.214	0.414	-0.458	-0.371	-0.497	0.272	0.587 (inactive)	-0.636	0.358	-0.0439 (inactive)
CC1(C)C2C=C(C(O)C3C=CC4C(=O)NC(=O)C4N3Nc3ccc(Cl)cc3Cl)C[C@@H]1C2 (stereo not given in full)	-4.41 (inactive)	0.265	3.33 (inactive)	0.916 (inactive)	-2.43 (inactive)	1.19 (inactive)	-1.38	-0.197 (inactive)	-5.57 (inactive)	-3.46	-2.48	-0.88	-1.8	-3.73	-4.1	-4.27	-0.803 (inactive)	-1.14	-1.04	-1.85 (inactive)
O=C(c1ccccc1)N1C(=O)[C@@]2(Cc3ccccc31)N=C(c1ccc(OCCCO)cc1)O[C@H]2c1ccccc1	-0.632 (inactive)	0.554	14.6 (active)	2.37 (inactive)	3.04 (inactive)	1.03 (inactive)	-0.256	-0.595 (inactive)	-0.0485 (inactive)	-1.74	-1.31	0.668	-1.58	-3.54	-4.36	0.157	0.479 (inactive)	-1.19	-2.17	-1.62 (inactive)
COc1cc2c(cc1OC)CN(C(=O)[C@H]1[C@@H]3C(=O)O[C@@H](c4ccccc4)[C@@H](c4ccccc4)N3[C@@H](c3ccc(O)cc3)[C@]13C(=O)Nc1ccccc13)CC2	-0.444 (inactive)	0.0036	0.734 (inactive)	-0.397 (inactive)	-0.473 (inactive)	0.801 (inactive)	0.0493	0.96 (inactive)	0.754 (inactive)	1.37	-0.214	-0.843	0.394	-0.723	-1.47	-1.2	0.977 (inactive)	-0.542	-0.594	-0.0574 (inactive)
CN(C)CCCC[C@@H]1NC(=O)[C@@H]2C[C@H](C(=O)NCCCCCCN)[C@H](c3cccc(OCCO)c3)N2C1=O	-0.3 (inactive)	1.1	3.07 (inactive)	0.198 (inactive)	1.87 (inactive)	0.105 (inactive)	0.292	0.956 (inactive)	1.14 (inactive)	0.941	-0.481	1.24	-1.21	-0.304	0.294	-1.3	-0.735 (inactive)	-0.17	0.454	-0.511 (inactive)
COC(=O)[C@@]1(Cc2ccc(F)cc2)[C@H]2c3cc(C(=O)N4CCCC4)n(Cc4ccc(S(C)(=O)=O)cc4)c3C[C@H]2CN1C(=O)c1ccccc1	-1.75 (inactive)	1.24	2.29 (inactive)	0.675 (inactive)	0.775 (inactive)	0.643 (inactive)	-0.339	0.949 (inactive)	-0.138 (inactive)	-0.744	0.0676	0.582	-0.035	-1.23	-1.35	2.11	-1.3 (inactive)	0.611	-0.583	0.039 (inactive)
COCCOC(=O)N1C(=O)[C@@]2(c3cc(C#Cc4ccc(OC)cc4)ccc31)[C@H](c1ccc(O)cc1)N1[C@H](c3ccccc3)[C@H](c3ccccc3)OC(=O)[C@H]1[C@@H]2C(=O)N1CCc2cc(OC)c(OC)cc2C1	0.892 (inactive)	0.134	1.92 (inactive)	1.19 (inactive)	0.401 (inactive)	0.827 (inactive)	0.035	0.478 (inactive)	0.398 (inactive)	1.08	-0.548	1.22	-0.486	-0.0636	-0.063	0.793	2.76 (inactive)	0.188	0.108	0.776 (inactive)
CC(=O)NCCCC[C@@H]1NC(=O)[C@@H]2C[C@H](C(=O)NCCCCCNC(=O)CS)[C@H](c3cccc(OCCO)c3)N2C1=O	1.52 (inactive)	0.0536	1.33 (inactive)	-0.202 (inactive)	0.344 (inactive)	-1.85 (inactive)	0.697	-1.05 (inactive)	0.489 (inactive)	0.0642	0.189	0.767	-0.884	0.28	0.403	-1.12	-0.843 (inactive)	0.436	-0.892	0.131 (inactive)
C=C[C@H](C)[C@@H](OC(=O)Nc1ccc(OC)cc1)c1ccc(O)c2ccccc12	-0.368 (inactive)	0.0903	3.54 (inactive)	0.265 (inactive)	-0.122 (inactive)	0.132 (inactive)	-0.751	-5.53 (inactive)	-1.89 (inactive)	-0.55	-1.17	0.323	-1.54	-2.78	-4.12	-3.42	-1.19 (inactive)	-1.01	-1.94	-1.12 (inactive)
CN(C)C(=O)[C@]1(Cc2ccccc2N=[N+]=[N-])N=C(c2ccc(OCCCO)cc2)O[C@@H]1c1ccccc1N=[N+]=[N-]	1.02 (inactive)	0.431	30.7 (active)	25.6 (active)	1.15 (inactive)	7.43 (inactive)	2.53	-1.59 (inactive)	0.482 (inactive)	0.199	0.03	0.899	-0.468	-3.3	-3.67	1.53	1.41 (inactive)	-0.946	-1.8	-2.16 (inactive)
COCCOC(=O)N1C(=O)[C@@]2(c3cc(C#CCC(C(=O)OC)C(=O)OC)ccc31)[C@H](C(=O)N1CCN(c3ncccn3)CC1)[C@H]1C(=O)O[C@H](c3ccccc3)[C@H](c3ccccc3)N1[C@@H]2c1ccccc1OCCO	-0.646 (inactive)	0.312	3.14 (inactive)	1.55 (inactive)	0.391 (inactive)	0.533 (inactive)	0.0555	1.45 (inactive)	0.851 (inactive)	1.3	0.0182	0.462	-0.481	-0.748	0.297	1.37	1.39 (inactive)	-0.182	-1.2	-0.174 (inactive)
O=C1C[C@@](C(=O)NCCN2CCOCC2)(c2ccc([N+](=O)[O-])cc2)[C@@H](c2ccc(CO)cc2)N1CC12CC3CC(CC(C3)C1)C2	-3.18 (inactive)	0.394	4.51 (inactive)	1.23 (inactive)	1.24 (inactive)	0.548 (inactive)	0.101	-4.27 (inactive)	-2.56 (inactive)	-1.06	-2.97	0.0433	-3	-3.83	-4.23	-2.04	-0.907 (inactive)	-0.893	-0.615	-2.06 (inactive)
CCCC[C@H]1OB(O)C[C@H]2C1=C(COC)Cn1c(=O)n(-c3ccccc3)c(=O)n12	0.929 (inactive)	-0.101	0.43 (inactive)	0.0541 (inactive)	0.11 (inactive)	0.0357 (inactive)	0.385	0.175 (inactive)	0.317 (inactive)	0.476	0.0913	-0.21	-0.136	-1.16	-0.657	0.0213	-0.199 (inactive)	0.454	-0.73	0.921 (inactive)
O=C(NCCN1CCOCC1)C1N=C(c2ccc(OCCCO)cc2)N(c2ccccc2)O1 (stereo not given)	0.759 (inactive)	0.0709	6.99 (inactive)	0.287 (inactive)	-0.625 (inactive)	0.399 (inactive)	-0.441	1.45 (inactive)	-0.0142 (inactive)	-0.429	0.264	-0.126	0.291	0.66	-0.425	0.0176	0.653 (inactive)	-1.28	1.27	0.712 (inactive)
C=CCC(OC(C)=O)[C@@H]1[C@@H](N(Cc2ccc(-c3ccccc3)cc2)C(=O)c2cccc3ccccc23)c2cc(OCCCO)ccc2N1C(=O)c1ccc(-c2ccccc2)cc1 (stereo not given in full)	0.82 (inactive)	0.46	0.353 (inactive)	1.06 (inactive)	-0.291 (inactive)	0.358 (inactive)	0.121	0.299 (inactive)	-0.394 (inactive)	-4.31	0.143	0.286	0.391	0.139	-0.094	3.13	0.266 (inactive)	-0.745	-0.00624	0.126 (inactive)
